Sampled rows, rich in hits. Any-hit rate of the full collection: about 21%.
NS1 inh: blocks influenza NS1 protein function | actives 0.4% (n = 270,000) | Potency, µM (doses to about 46.1 µM), for the others: at the top dose activity, positive = more growth; calls by dose curve; note: potency is the fitted concentration of half-maximal effect; actives are rising curves; nearly all actives have a fitted effect of over 50% in size
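A cell-based growth assay was used: compounds that relieve NS1-induced slow growth of budding yeast raise OD600. Assay medium was yeast nitrogen base with ammonium sulphate and -URA supplement, pH 6.0, with 2% galactose.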
Cycloheximide cs: counter-screen for Shiga toxin inhibitors: cycloheximide protein synthesis inhibition; cell reporter, cycloheximide protein synthesis inhibition counterscreen; max response, %; actives 12% (n = 300,000); AID 2314; in the data active = max response mostly above about 13%, no sharp cut-off; inactive = mostly below about 14%; note: read at 38.3 µM for the half of the compounds with a filed dose; 0% is about no effect
Pf growth 96h: P. falciparum growth inhibition at 96 hours. P. falciparum luciferase reporter growth, 96 h. Potency, µM (titrated, usually from 28.7 µM), for the others: at the top dose activity change, negative = inhibition, hits mostly inhibitors. actives 6.9% (n = 320,000). AID 504834; note: potency is the fitted concentration of half-maximal effect; % is set by controls: 0 for no effect and ±100 for the full control effect
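Erythrocytes infected with luciferase-expressing P. falciparum were dispensed at 2% hematocrit and 0.05% parasitemia (final), then incubated with compounds 96 hours at 37 C in 5% CO2. Luminescence after detection reagent addition reported growth.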
Pf growth 48h: P. falciparum growth inhibition at 48 hours (one generation); P. falciparum luciferase growth in erythrocytes, 48 h; AID 504832; Potency, µM (highest dose often 28.7 µM), for inactives: at the top dose activity change, negative = inhibition, most hits filed as inhibitors; actives 5.9% (n = 310,000); note: potency is the fitted concentration of half-maximal effect; % is set by controls: 0 for no effect and ±100 for the full control effect
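Erythrocytes infected with P. falciparum carrying an integrated firefly luciferase reporter (2% hematocrit, 0.1% parasitemia final) were exposed to compounds in RPMI 1640 with 0.5% Albumax at 37 C, 5% CO2. Growth inhibition was scored as reduced luminescence.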
Shiga inhibitor: blocks Shiga toxin action in Vero cells. Vero cells, Shiga toxin protein synthesis inhibition reporter. inhibition, % at 38.7 µM. actives 9.2% (n = 290,000). AID 2315; in the data active = inhibition mostly above about 28%, no sharp cut-off; inactive = mostly below about 43%; note: 0% is about no effect
NS1 inh valid: influenza NS1 function inhibition validation; shares compounds with NS1 inh; influenza NS1 function cell assay, 15-point titration; activity change, negative = inhibition, % at 32.9 µM; 1,400 tested, under 10 active; AID 492980; calls by dose curve; note: 0% is about no effect
Flu PR8 replic: influenza virus titer reduction, NS1 project; shares compounds with NS1 inh; MDCK infected influenza A/PR/8/34, virus titer TCID50; hits give low values; virus titer (log TCID50), log10 TCID50 at 5 µM; actives 30% (n = 95); AID 504647; call rule not given here
The depositor's hits bear a star; ? = inconclusive; . = no result given; + = active, no number; [ ] = remark or other dose. Unless noted, calls come from the whole dose curve; as a rule, active = well fitted inhibition curve with a large enough effect; inconclusive = small, poorly fitted or top-dose-only effect, or another doubt; inactive = no such curve, though single readings can be large or run the other way.

SMILES	NS1 inh	Cycloheximide cs	Pf growth 96h	Pf growth 48h	Shiga inhibitor	NS1 inh valid	others
CC1=NN(Cc2cc(C(C)(C)C)c(O)c(C(C)(C)C)c2)C(=O)C1	14µM*	-3	1%	-17%	-5	?
C[C@@H](C(=O)Nc1ccc2ccccc2c1)[C@@H]1C[C@@]1(C)[C@@H](NC(=O)c1ccccc1)c1ccccc1	13µM*	7	13µM*	?	10	15	Flu PR8 replic=8.7
O=C(O)COc1ccccc1/C=N/NC(=O)CN1CCN(Cc2ccc(Cl)cc2)CC1	5%	-3	-20%	31%	-4	.
Clc1ccc(N2CCN(c3ncnc4c3oc3ccccc34)CC2)cc1	?	-1	38%	14%	-9	-3
CCOCCc1nnc(NC(=O)CS(=O)(=O)Cc2ccccc2)s1	3%	-2	-10%	12%	-8	.
O=S(=O)(Nc1cccc(F)c1)c1cccc2nsnc12	-7%	-3	7%	3%	2	.
C/C(CCc1ccccc1)=N\NC(=O)C(=O)Nc1cccc(Cl)c1	.	-1	?	-2%	-2	.
Cc1ccc(CCN2CC(C(=O)NCc3ccco3)CC2=O)cc1 (configuration not stated)	?	3	17%	8%	15	-3
COc1cc(C(C(=O)NC2CCCCC2)N(C(=O)c2snc(C(N)=O)c2N)c2ccc(C)cc2)ccc1O (configuration not stated)	?	-5	0%	7.4µM*	-4	-14
CCc1ccc(NC(=O)C(C)OC(=O)c2cccc(S(=O)(=O)N3CCc4ccccc4C3)c2)cc1 (configuration not stated)	14µM*	6	-39%	3%	18	-19
CCN(c1ccccc1)S(=O)(=O)c1ccc(C(=O)N(CCCN(C)C)c2nc3cc4c(cc3s2)OCO4)cc1	11%	3	-8%	-59%	-21	.
Cc1ccc(C(=O)N/N=C/c2cc(C)n(-c3ccc(Br)cc3)c2C)cc1[N+](=O)[O-]	10µM*	9	-13%	-1%	22	-19	Flu PR8 replic=8.3
CCOC(=O)c1ccc(NC(=O)CSc2nnc(CCc3ccc(C)o3)n2-c2ccccc2)cc1	1.4µM*	5	?	?	15	-20	Flu PR8 replic=7.7
Nc1nonc1-n1nnc(C(=O)N/N=C/c2ccco2)c1CSc1ccccc1	?	-3	62%	23%	15	8
CCN(CC(=O)Nc1cccc(OC)c1)C(=O)c1cnc(Cl)c(Cl)c1	12%	-2	21%	3%	-3	.
Clc1ccc(Cl)c2sc(N3CCCC3)nc12	?	16	?	11%	33	.
Cc1cccc(-n2c(=S)[nH]c3c(oc4ccccc43)c2=O)c1	?	8.7*	-16%	12%	40	8
CN(C)S(=O)(=O)c1ccc(NC(=O)c2ccc(Br)o2)cc1	-87%	28	-24%	.	-4	.
CCC[C@H](NC(C)=O)C(=O)N[C@H]1CC(=O)ONCCCC[C@@H](C(N)=O)NC(=O)[C@H](Cc2c[nH]c3ccccc23)NC(=O)[C@H](CCCN=C(N)N)NC(=O)[C@@H](Cc2ccc3ccccc3c2)NC(=O)[C@H](Cc2cnc[nH]2)NC1=O	.	-5	.	.	-12	.
CC(=O)Nc1ccc(OS(=O)(=O)O)cc1	.	-5	.	.	-5	.
O=C(O)c1cc(N/N=C/c2ccc(N3CCOCC3)s2)ccc1Cl	11µM*	45*	3%	22%	64*	23
CCCC(C)NC(=S)NC(=O)c1cc(S(=O)(=O)N2CCOCC2)ccc1C (configuration not stated)	7%	-4	?	?	23	.
COc1ccc(NS(=O)(=O)c2ccc3nc(COc4cccc5ccccc45)[nH]c3c2)cc1	22µM*	13	?	?	35	8
CC(=O)c1cc(NC(=O)c2ccccc2)c(=O)oc1C	3%	6	94%	?	-13	.
CCOc1ccc(C(C#N)N2CCOCC2)cc1OC (configuration not stated)	16µM*	27	41%	3%	-19	?
SMILES	NS1 inh	Cycloheximide cs	Pf growth 96h	Pf growth 48h	Shiga inhibitor	NS1 inh valid	others
O=C(COc1ccc(S(=O)(=O)N2CCCC2)cc1)NCc1cccnc1	?	-4	12%	-14%	-2	11
COCc1cc(C)nc(Sc2nc3c(c(=O)n(C)c(=O)n3C)n2C)c1C#N	4%	44	-51%	?	-6	.
COc1ccc(NC(=O)CCCCn2c(=O)[nH]c3ccccc3c2=O)cc1	6%	3	2%	?	2	.
COc1cccc2c1N(C)C(=O)CC21C=CC(=O)C=C1	.	3	.	.	9	.
COc1ccc([C@H]2[C@H](C(=O)C(C)(C)C)N3N=Cc4ccccc4C3[C@]23N=C(c2ccccc2)OC3=O)cc1 (some centres not stated)	2µM*	11	9.3µM*	13µM*	29	-10
CCOc1ccc(NC(=O)CN(C)Cc2cc(=O)n3c(-c4ccccc4)csc3n2)cc1OCC	.	2	?	?	-5	.
CC(=O)Nc1ccc(Nc2ncnc3ccccc23)cc1	?	14*	88%	98%	26	11	Flu PR8 replic=8.5
COc1ccc(NC(=O)c2cccc(N3C(=O)C4C5C=CC(C6CC56)C4C3=O)c2)cc1 (configuration not stated)	7%	-3	?	?	9	.
N#CCOC(=O)[C@H](Cc1ccccc1)N1C(=O)c2ccccc2C1=O	-1%	-2	4%	-14%	20	.
CCOC(=O)c1cnn2c(N)c(C#N)nnc12	5µM*	-4	?	15%	-22	-15
O=C(O)Cn1c(=O)cnc2ccccc21	4%	-5	.	11%	16	.
CCOc1ccc(C2N(c3ccc(Cl)cc3)C(=O)C3CCCN32)cc1OC (configuration not stated)	7.9µM*	-2	-3%	.	-20	36
COCCN(C(=O)c1ccccc1F)c1nc(-c2ccc(OC)cc2)cs1	28%	-2	316%	?	11	.
Brc1ccc(C2Nc3cccc4cccc(c34)N2)o1	?	-3	-6%	-12%	-9	2
COc1ccc(Cc2nnc(Cl)c3ccccc23)cc1OC	1%	-2	2%	-7%	-2	.
CCOc1ccc(NC(=O)Nc2cc(C(C)C)c(O)cc2C)cc1	6%	1	-13%	-5%	-1	.

Assay outcomes from PubChem BioAssay.
